19 compounds from PubChem BioAssay (NCATS) can be followed below.

Test [1] concerns the target Calcium and integrin-binding protein 1 (Homo sapiens) (UniProt Q99828). The test can be described thus: Primary qHTS for Identification of Calcium Integrin Binding Protein 1 (CIB1) Competitor (AID 1508620).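 Also: GST tagged CIB1 binding a fluorescein labelled alphaIIb integrin peptide tracer; top concentration of the series differs between compounds; % is scaled to controls: 0 for no effect and ±100 for the full control effect.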 The method, boiled down:
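Fluorescence polarization competition: GST-tagged CIB1 (1 uM final) preincubated with compound 15 min at room temperature, then FITC-labelled alphaIIb peptide (100 nM final) added. After 15 min at room temperature, polarization read at Ex 480/Em 540.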

A short description of test [2]: Primary qHTS for small molecule stabilizers of the endoplasmic reticulum resident proteome: Secreted ER Calcium Modulated Protein (SERCaMP) assay (AID 1508630). Also: % is scaled to controls: 0 for no effect and ±100 for the full control effect. In a few lines:
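GLuc-SERCaMP-expressing SH-SY5Y cells, pretreated 16 h with compound, are challenged with thapsigargin to empty ER calcium stores; after 4 h, coelenterazine is added directly to the medium and luminescence is imaged.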
For orientation: Quantitative high-throughput screening tests each substance at several concentrations.

Test [3] deals with Cytochrome P450 2D6 (Homo sapiens) (UniProt P10635). The test can be described thus: Cytochrome P450 family 2 subfamily D member 6 (CYP2D6) small molecule antagonists: luciferase biochemical (cell-free) qHTS assay (AID 1645840; active = well fitted curve in the direction sought with a large enough effect in the repeat runs; an effect the other way counts as inactive or inconclusive; also: nearly all actives have a fitted effect of over 55% in size; also: potency is read from the fitted curve at half-maximal effect). In a few lines:
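P450-Glo luminescent screen: recombinant CYP2D6 enzyme–proluciferin substrate mix preincubated with compound 10 min at room temperature, then NADPH regeneration added for 1 h at room temperature. Detection reagent added for 20 min; luciferin light read as relative luminescence units.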

Test [4] deals with Cytochrome P450 2C9 (Homo sapiens) (UniProt P11712). In words: Cytochrome P450 family 2 subfamily C member 9 (CYP2C9) small molecule antagonists: luciferase biochemical (cell-free) qHTS assay (AID 1645842; active = well fitted curve in the direction sought with a large enough effect in the repeat runs; an effect the other way counts as inactive or inconclusive; also: nearly all actives have a fitted effect of over 55% in size; also: potency is read from the fitted curve at half-maximal effect). In a few lines: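 Luminescence, after 20 min with luciferin detection reagent, reflected CYP2C9 turnover during a 1 h NADPH-driven reaction at 37C. Enzyme-substrate mix contained 0.4% bovine serum albumin and was preincubated with compound 10 min at room temperature.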

The nature of test [5]: Primary qHTS for inhibitors of nuclear receptor binding SET domain protein 2 (NSD2) in an isogenic RCH-ACV NSD2 p.E1099K mutant (9B) (AID 1645876). Also: nearly all actives have a fitted effect of over 70% in size. Also: potency is read from the fitted curve at half-maximal effect.
Test [6] can be described thus: Primary qHTS for inhibitors of nuclear receptor binding SET domain protein 2 (NSD2) in an RCH-ACV wild type WT cells (2C) (AID 1645877). Also: nearly all actives have a fitted effect of over 70% in size. Also: potency is read from the fitted curve at half-maximal effect.
Test [7] in a line: Primary qHTS for inhibitors of La Crosse Virus (LACV) - induced cell death in SH-SY5Y cells (AID 1508616).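 Also: top concentration of the series differs between compounds; 0% = infected DMSO wells and 100% = uninfected DMSO wells; higher means more rescue of cells from virus-induced death.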 The method, boiled down: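 Luminescent ATP readout (ATPLite 1step, 5 min room temperature) measured rescue from LACV-induced death after 6 days of infection at 0.01 MOI; normalized to infected DMSO wells and uninfected DMSO wells.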
Test [8] deals with Papain (Carica papaya) (UniProt P00784). In words: Primary qHTS assay for inhibitors of the protease papain (AID 1645873).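 Also: papain turnover of Z-FR-AMC read as the AMC fluorescence gain over 10 min.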 Also: potency is read from the fitted curve at half-maximal effect. As to activity change, negative = inhibition: series mostly up to about 50 µM; % is scaled to controls: 0 for no effect and ±100 for the full control effect.
In test [9] the target is Calcium and integrin-binding protein 1 (Homo sapiens) (UniProt Q99828). In words: Validation qHTS for Identification of Calcium Integrin Binding protein 1 (CIB1) Competitor (AID 1508618). Also: % is scaled to controls: 0 for no effect and ±100 for the full control effect. The method, boiled down: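 Displacement of FITC-alphaIIb peptide (100 nM) from CIB1-GST (1 uM) is monitored by polarization in quantitative HTS format; buffer carries 5 mM CaCl2 and 125 mM NaCl at pH 7.4, incubations are at room temperature.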

Test [10] addresses Rap guanine nucleotide exchange factor 3 (Homo sapiens) (UniProt O95398). In words: Confirmatory qHTS for antagonist of cAMP-regulated guanine nucleotide exchange factor 3 (EPAC1) (AID 1645880). Also: nearly all actives have a fitted effect of over 55% in size. Also: potency is read from the fitted curve at half-maximal effect. The method, boiled down:
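Nucleotide exchange uses 100 nM EPAC1, 250 nM RAP1B-BODIPY-GDP and 50 uM GDP, with compounds in a concentration-titration series. After 5 min at room temperature, fluorescence (480 nm ex/540 nm em) is read every 5 min for 30 min. Data are normalized to control ATA and DMSO.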

Test [11] shares this target. In words: Confirmatory qHTS for agonist of cAMP-regulated guanine nucleotide exchange factor 3 (EPAC1) (AID 1645881).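 Also: EPAC1 catalysed release of BODIPY-GDP from Rap1B seen as fluorescence loss; 100% = effect of cAMP agonist control; nearly all actives have a fitted effect of over 75% in size.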
The target of test [12] is Rap guanine nucleotide exchange factor 4 (Homo sapiens) (UniProt Q8WZA2). The test can be described thus: Confirmatory qHTS for agonist of cAMP-regulated guanine nucleotide exchange factor 4 (EPAC2) (AID 1645884).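 Also: nucleotide exchange releases bodipy-GDP from Rap1 and this lowers its fluorescence; % is scaled to controls: 0 for no effect and ±100 for the full control effect; nearly all actives have a fitted effect of over 65% in size.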
For test [13], the target named is Rap guanine nucleotide exchange factor 3 (Homo sapiens) (UniProt O95398). In words: Counterscreen qHTS for antagonist of cAMP-regulated guanine nucleotide exchange factor 3 (EPAC1) (AID 1645888).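 Also: fluorescence loss as bound BODIPY-GDP is released from Rap1B; % of control where 0% means no effect.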 The method, boiled down:
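Rap1B–BODIPY-GDP (250 nM) with 50 uM GDP; compounds pin-transferred to 9.74 nM–152 uM final (activator) or from 7.32 nM upwards (inhibitor). Fluorescence Ex/Em 480/540 nm read at 5 and 30 min, then after adding cAMP or buffer, at room temperature.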
Background: Counterscreens check selectivity or assay interference.

The nature of test [14]: A High-Content qHTS Against Drug Library for the Identification of Small Molecules that Inhibit DYT1 Early Onset Primary Dystonia-Associated Cell Pathology (AID 1645839; calls by dose curve; also: series mostly up to about 46 µM). In a few lines: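 Flp-In T-REx 293 cells with tetracycline-inducible EGFP-delE hTOR1A (WT EGFP-hTOR1A as reference), 800 cells/well; compound added with tetracycline, 48 h at 37 C. Fixed, permeabilized cells imaged; %pathology (punctate TorsinA) primary, cell count counterscreen.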

In test [15] the target is Rap guanine nucleotide exchange factor 4 (Homo sapiens) (UniProt Q8WZA2). In words: Confirmatory qHTS for antagonist of cAMP-regulated guanine nucleotide exchange factor 4 (EPAC2) (AID 1645885). Also: nearly all actives have a fitted effect of over 25% in size. Also: potency is read from the fitted curve at half-maximal effect.

“And” between values parts separate entries of the source, which are not always exact repeats. Equal entries are not always repeated. Inconclusive results are not listed. Some compounds were tested as several samples or in several runs, with calls that do not always agree. The source made the active and inactive calls. Unless noted, calls follow the shape of the dose curve; as a rule, active = well fitted curve in the direction sought with a large enough effect; inconclusive = small, poorly fitted or top-dose-only effect, or another doubt; inactive = no such curve, though single readings can be large; an effect the other way counts as inactive or inconclusive.

Sequence of Rap guanine nucleotide exchange factor 3 (Homo sapiens) (O95398 whole entry, looked up): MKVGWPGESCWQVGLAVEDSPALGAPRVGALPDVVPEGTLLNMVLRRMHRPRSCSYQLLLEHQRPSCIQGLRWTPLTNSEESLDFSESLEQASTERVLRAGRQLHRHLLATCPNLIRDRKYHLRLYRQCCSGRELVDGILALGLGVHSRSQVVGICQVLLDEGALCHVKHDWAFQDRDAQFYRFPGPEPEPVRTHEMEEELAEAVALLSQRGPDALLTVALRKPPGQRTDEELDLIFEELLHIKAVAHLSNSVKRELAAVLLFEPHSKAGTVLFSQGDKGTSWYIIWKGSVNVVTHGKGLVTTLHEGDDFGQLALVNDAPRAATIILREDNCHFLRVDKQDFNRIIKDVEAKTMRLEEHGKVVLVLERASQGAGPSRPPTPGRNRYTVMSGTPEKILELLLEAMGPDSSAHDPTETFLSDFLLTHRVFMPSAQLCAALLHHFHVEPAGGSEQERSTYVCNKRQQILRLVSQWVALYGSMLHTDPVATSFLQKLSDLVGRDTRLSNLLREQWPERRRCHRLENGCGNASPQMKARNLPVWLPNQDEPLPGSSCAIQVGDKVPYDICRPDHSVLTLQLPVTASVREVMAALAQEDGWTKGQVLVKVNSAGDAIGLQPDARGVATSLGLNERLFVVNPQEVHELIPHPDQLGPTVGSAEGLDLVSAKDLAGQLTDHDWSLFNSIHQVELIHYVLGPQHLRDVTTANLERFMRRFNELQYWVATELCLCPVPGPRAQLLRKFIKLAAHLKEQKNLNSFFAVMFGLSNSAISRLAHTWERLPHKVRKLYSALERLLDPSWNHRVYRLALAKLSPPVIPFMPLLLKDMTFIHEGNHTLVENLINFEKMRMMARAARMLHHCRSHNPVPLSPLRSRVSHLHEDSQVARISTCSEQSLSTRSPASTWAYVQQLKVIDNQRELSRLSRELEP
Sequence of Cytochrome P450 2D6 (Homo sapiens) (P10635 whole entry, looked up): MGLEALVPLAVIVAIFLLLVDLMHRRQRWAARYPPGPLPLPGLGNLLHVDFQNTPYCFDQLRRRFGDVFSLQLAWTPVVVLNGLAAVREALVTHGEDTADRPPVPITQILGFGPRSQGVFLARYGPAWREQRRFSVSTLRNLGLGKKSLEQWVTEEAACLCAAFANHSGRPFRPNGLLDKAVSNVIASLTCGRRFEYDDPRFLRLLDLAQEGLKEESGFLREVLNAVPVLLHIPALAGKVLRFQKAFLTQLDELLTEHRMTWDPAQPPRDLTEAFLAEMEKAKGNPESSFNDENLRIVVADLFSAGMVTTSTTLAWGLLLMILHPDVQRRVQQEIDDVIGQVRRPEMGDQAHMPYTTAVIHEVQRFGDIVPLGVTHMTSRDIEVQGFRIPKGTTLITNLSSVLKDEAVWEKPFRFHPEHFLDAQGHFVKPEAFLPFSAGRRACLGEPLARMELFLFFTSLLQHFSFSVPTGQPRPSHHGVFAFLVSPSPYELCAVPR
Sequence of Cytochrome P450 2C9 (Homo sapiens) (P11712 whole entry, looked up): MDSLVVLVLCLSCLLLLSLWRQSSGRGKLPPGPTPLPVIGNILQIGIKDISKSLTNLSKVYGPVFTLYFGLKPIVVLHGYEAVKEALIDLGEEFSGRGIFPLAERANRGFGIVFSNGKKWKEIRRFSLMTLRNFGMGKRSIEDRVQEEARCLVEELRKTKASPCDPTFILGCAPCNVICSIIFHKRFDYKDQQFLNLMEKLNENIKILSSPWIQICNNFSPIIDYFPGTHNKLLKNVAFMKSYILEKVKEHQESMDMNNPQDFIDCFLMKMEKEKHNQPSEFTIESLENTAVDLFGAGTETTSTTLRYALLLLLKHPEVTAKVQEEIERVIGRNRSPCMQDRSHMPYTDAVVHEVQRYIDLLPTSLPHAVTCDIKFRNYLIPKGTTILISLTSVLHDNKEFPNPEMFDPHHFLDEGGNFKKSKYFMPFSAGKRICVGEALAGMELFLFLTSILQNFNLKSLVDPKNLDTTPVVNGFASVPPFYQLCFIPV
Sequence of Calcium and integrin-binding protein 1 (Homo sapiens) (Q99828 whole entry, looked up): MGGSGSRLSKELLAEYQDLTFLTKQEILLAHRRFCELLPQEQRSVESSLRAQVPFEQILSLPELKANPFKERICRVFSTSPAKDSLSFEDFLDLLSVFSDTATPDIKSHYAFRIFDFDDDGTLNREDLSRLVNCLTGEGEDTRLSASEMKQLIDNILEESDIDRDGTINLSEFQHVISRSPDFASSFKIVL
Sequence of Rap guanine nucleotide exchange factor 4 (Homo sapiens) (Q8WZA2 whole entry, looked up): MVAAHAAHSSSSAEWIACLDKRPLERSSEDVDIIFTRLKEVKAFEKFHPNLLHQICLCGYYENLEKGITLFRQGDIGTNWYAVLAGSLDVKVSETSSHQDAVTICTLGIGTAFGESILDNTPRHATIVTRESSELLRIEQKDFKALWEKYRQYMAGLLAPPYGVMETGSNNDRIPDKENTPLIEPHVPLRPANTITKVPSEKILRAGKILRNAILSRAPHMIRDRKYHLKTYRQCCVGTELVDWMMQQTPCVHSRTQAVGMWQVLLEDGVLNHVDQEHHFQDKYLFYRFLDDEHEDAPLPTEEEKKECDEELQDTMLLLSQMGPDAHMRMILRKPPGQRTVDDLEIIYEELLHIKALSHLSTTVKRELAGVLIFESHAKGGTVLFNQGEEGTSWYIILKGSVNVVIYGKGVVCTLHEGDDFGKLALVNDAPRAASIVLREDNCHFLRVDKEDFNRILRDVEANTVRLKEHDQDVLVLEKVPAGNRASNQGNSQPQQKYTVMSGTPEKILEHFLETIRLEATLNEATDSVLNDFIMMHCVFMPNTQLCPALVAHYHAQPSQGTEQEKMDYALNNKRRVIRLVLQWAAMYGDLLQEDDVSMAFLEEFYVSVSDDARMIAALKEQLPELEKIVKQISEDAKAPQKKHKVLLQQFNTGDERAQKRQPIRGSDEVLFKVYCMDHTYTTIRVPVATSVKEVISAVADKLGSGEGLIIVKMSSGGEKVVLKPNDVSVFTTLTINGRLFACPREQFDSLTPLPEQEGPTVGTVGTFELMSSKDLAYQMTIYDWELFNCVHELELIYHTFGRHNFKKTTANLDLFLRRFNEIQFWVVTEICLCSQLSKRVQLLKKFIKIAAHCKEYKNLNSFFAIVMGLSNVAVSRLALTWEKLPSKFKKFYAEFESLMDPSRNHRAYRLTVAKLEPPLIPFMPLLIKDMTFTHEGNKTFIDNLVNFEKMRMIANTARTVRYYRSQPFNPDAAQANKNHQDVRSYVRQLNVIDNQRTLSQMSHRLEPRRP
Sequence of Papain (Carica papaya) (P00784 whole entry, looked up): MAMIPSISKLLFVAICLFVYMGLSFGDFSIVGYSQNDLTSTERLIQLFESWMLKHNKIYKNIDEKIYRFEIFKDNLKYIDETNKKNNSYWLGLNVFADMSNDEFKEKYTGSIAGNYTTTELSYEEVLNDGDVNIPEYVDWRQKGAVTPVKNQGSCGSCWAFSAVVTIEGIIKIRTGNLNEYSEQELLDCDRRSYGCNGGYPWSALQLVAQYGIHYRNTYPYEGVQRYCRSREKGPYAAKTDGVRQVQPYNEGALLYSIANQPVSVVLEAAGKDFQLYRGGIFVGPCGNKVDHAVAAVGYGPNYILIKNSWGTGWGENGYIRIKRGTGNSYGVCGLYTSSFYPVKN

On to `NC(=NCCCCCCN=C(N)/N=C(\N)Nc1ccc(Cl)cc1)/N=C(\N)Nc1ccc(Cl)cc1`, for which the Potency result in test [1] and in test [2] was “inactive” each time. Besides, the Potency was 2.45 µM (active) in test [3]; 24.5 µM (active) in test [4]; 2.99 µM (active) and 3.65 µM (active) in [5]; 5.96 µM (active) and 3.65 µM (active) in test [6].

Consider `COC(=O)[C@H]1[C@H]2C[C@H]3c4[nH]c5ccccc5c4CCN3C[C@H]2CC[C@@H]1O`, for which the Potency result in test [7], in test [2] and in [8] was “inactive” throughout.

With `CNCCC=C1c2ccccc2CCc2ccccc21`, the outcome in [9] was inactive. The Potency result in test [2], in test [4] and in test [8] was “inactive” throughout. Also, the Potency in test [3] is 4.77 µM (active); in test [5], 23.1 µM (active); in test [6], 20.6 µM (active).

As for `CN(C(=O)CN(CCO)CC(=O)N(C)C(C)(C)Cc1ccccc1)C(C)(C)Cc1ccccc1`, the Potency entry in test [7] was “inactive”. In addition, the Potency in [3] is 1.38 µM (active); in test [4], 15.5 µM (active); in [5], 5.31 µM (active); in [6] it was 5.31 µM (active).

Regarding `O=C(Nc1ccc(Oc2ccc(Cl)cc2)c(Cl)c1)c1cc(I)cc(I)c1O`, the Potency result in test [7], in test [4], in test [5], in test [6] and in [12] was “inactive” throughout. The Potency in test [3] is 19.5 µM (active); in [10], 30.1 µM (active). Moreover, the outcome in test [11] and in [13] was inactive.

Turning to `CC(=O)OCC(=O)[C@@]1(O)[C@H](C)C[C@H]2[C@@H]3CCC4=CC(=O)C=C[C@]4(C)[C@@]3(F)[C@@H](O)C[C@@]21C`, the Potency result in [7], in test [2], in [14] and in test [3] was “inactive” each time. Also, the Potency in [6] was 3.3 nM (active) and 12.9 nM (active).

Consider `CCN1CCCC1=O`, for which the Potency entry in [1], in test [3], in test [4], in [5] and in test [6] was “inactive” each time.

On to `C[n+]1c2cc(N)ccc2cc2ccc(N)cc21` (tested in a mixture with another compound), for which the Potency entry in test [7], in test [2], in test [4], in test [10] and in test [15] was “inactive” each time. Further, the Potency is 11 µM (active) in [3], 1.5 µM (active) in test [5] and 1.19 µM (active) in test [6].

Regarding `CC(C)(C)CC(C)(C)c1ccc(OCCOCC[N+](C)(C)Cc2ccccc2)cc1`, the Potency result in test [7] and in test [2] was “inactive” in each case. In addition, the Potency in test [5] was 1.19 µM (active) and 1.83 µM (active); in [6] it was 944 nM (active) and 1.63 µM (active).

On to `COc1cc(NS(C)(=O)=O)ccc1Nc1c2ccccc2nc2ccccc12`, for which the Potency result in [7] and in test [2] was “inactive” in each case. Further, the Potency in test [8] was 22.4 µM (active); in test [5], 0.417 µM (active); in [6], 0.332 µM (active).

Consider `NCCC(O)(P(=O)(O)O)P(=O)(O)O`, for which the Potency result in test [1], in test [14], in test [3], in test [4], in test [5] and in [6] was “inactive” in each case.

Consider `Cc1ccccc1C(=O)Nc1ccc(C(=O)N2CCCC(N(C)C)c3ccccc32)cc1` (stereo unspecified), for which the Potency entry in test [1], in test [2], in [3] and in [4] was “inactive” each time. Moreover, the Potency was 5.78 µM (active) in [5]; “inactive and 5.15 µM (active)” in test [6].

Consider `COc1cccc2c1C(=O)c1c(O)c3c(c(O)c1C2=O)C[C@@](O)(C(=O)CO)C[C@@H]3O[C@H]1C[C@H](N)[C@H](O)[C@H](C)O1`, for which the Potency result in test [2] and in [4] was “inactive” throughout. The Potency in [5] was 188 nM (active) and 33.2 nM (active); in test [6], 150 nM (active) and 26.3 nM (active).

Turning to `Oc1ccc(Cl)cc1Sc1cc(Cl)ccc1O`, the Potency result in test [7], in [2] and in [12] was “inactive” in each case. The Potency in test [3] is 12.3 µM (active); in [4], 12.3 µM (active); in [5], 18.8 µM (active); in test [15] it was 31.2 µM (active). In addition, in test [11], the compound was called inactive. Moreover, in test [15], the activity change, negative = inhibition is -4.98% [at 12.7 µM] (inactive).

As for `C=C(CC)C(=O)c1ccc(OCC(=O)O)c(Cl)c1Cl`, the Potency entry in test [2] and in test [3] was “inactive” throughout. The Potency in test [4] was 3.89 µM (active); in test [5], 21.1 µM (active).

Consider `C[C@]12CC[C@@H]3c4ccc(O)cc4CC[C@H]3[C@@H]1CC[C@@H]2O`, for which the Potency entry in test [7], in [2], in [3], in test [4] and in [8] was “inactive” in each case. For the same compound, the Potency in test [5] is 16.6 µM (active); in [6], 7.42 µM (active).

Regarding `Oc1c(I)cc(I)c2cccnc12`, the Potency entry in test [1], in test [2], in test [3] and in test [4] was “inactive” throughout. Moreover, the Potency in test [5] was 2.99 µM (active); in test [6], 2.11 µM (active).

Take `CC(=O)N(O)CCCCCNC(=O)CCC(=O)N(O)CCCCCNC(=O)CCC(=O)N(O)CCCCCN`: the Potency result in test [1], in test [2], in test [3] and in [4] was “inactive” each time. Moreover, the Potency was 7.5 µM (active) and 5.25 µM (active) in test [5]; 4.73 µM (active) and 4.68 µM (active) in [6].

Turning to `Nc1ccc(C(=O)Nc2ccccc2N)cc1`, the Potency result in [1], in [2], in [3] and in test [4] was “inactive” each time. Further, the Potency in [5] was 9.44 µM (active); in test [6], 8.41 µM (active).
